For four molecules, composite z-score and z-score results are on record in PubChem BioAssay.

Assay [1] in a line: anti-His antibody binders, primary screen, artefact control for SMM control protein annotation, biochemical, small-molecule microarray, 635 nm fluorescence (AID 1128).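 Note: score merges feature fluorescence with signal-to-noise for each printed compound spot.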 The following applies: anti-His Alexa647 antibody binding, higher = more signal.
Assay [2] relates to Human papillomavirus type 1a E7 protein (residues 1-88). The experiment in a line: HPV1a E7 small-molecule binders, primary screen, biochemical, small-molecule microarray, residues 1-88, 635 nm (AID 1129). The conditions noted are these: small-molecule microarray binding, fluorescence 635 nm; higher = more signal.
In assay [3] the target is Focal adhesion kinase 1 (Homo sapiens) (UniProt Q05397). Description: small-molecule microarray binders of FAK, primary screen, biochemical, 635/667 nm fluorescence, BSA, DTT (AID 1130).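 Note: composite of spot emission at 667 nm and signal to noise over triplicate slides.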 The following applies: PTK2 binding, 635 nm fluorescence, higher = more signal.
Sequence of Focal adhesion kinase 1 (Homo sapiens) (Q05397 whole entry, looked up): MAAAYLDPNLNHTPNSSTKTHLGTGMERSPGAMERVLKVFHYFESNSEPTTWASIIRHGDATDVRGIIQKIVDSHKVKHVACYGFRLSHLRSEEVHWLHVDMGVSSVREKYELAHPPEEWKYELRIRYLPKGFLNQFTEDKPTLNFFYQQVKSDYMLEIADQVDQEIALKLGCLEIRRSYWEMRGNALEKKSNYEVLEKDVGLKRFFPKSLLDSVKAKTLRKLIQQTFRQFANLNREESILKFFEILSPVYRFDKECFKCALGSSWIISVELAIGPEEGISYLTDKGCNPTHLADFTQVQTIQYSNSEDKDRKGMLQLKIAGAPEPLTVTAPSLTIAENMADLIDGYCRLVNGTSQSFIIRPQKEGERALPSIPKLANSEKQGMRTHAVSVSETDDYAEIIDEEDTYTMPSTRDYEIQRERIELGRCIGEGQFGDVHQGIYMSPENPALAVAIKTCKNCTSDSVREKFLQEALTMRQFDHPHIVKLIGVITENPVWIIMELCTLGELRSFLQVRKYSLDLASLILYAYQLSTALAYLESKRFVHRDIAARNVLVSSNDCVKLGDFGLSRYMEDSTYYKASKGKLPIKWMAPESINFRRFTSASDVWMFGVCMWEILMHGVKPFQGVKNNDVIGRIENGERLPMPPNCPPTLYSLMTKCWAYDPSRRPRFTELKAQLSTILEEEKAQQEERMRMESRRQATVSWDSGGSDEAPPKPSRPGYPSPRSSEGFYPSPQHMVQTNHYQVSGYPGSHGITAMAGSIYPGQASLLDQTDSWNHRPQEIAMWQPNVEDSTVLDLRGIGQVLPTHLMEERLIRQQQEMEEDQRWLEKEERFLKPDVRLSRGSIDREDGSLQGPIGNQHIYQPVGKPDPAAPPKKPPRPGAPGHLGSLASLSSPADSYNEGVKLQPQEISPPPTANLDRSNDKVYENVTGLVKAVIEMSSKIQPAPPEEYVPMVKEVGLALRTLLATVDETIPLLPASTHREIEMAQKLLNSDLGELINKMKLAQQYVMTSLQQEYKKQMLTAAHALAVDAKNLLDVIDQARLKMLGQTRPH
The test system of assay [4] is Fibrinogen (Alexa647-labelled). Description: fibrinogen binders on compound microarrays, profiling panel, artefact control for SMM control-protein annotation, biochemical, small-molecule microarray, 635/667 nm fluorescence (AID 1131).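 Note: z-score merges 667 nm fluorescence with per-spot signal-to-noise over triplicate slides.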 The following applies: fibrinogen-A647 binding fluorescence, higher = more signal.
The target in assay [5] is Follistatin (Homo sapiens) (UniProt P19883). Description: follistatin binders on small-molecule microarrays, primary screen, biochemical, small-molecule microarray, 635/667 nm fluorescence (AID 1132). The following applies: FST binding, 635 nm fluorescence, higher = more signal.
Sequence of Follistatin (Homo sapiens) (P19883 whole entry, looked up): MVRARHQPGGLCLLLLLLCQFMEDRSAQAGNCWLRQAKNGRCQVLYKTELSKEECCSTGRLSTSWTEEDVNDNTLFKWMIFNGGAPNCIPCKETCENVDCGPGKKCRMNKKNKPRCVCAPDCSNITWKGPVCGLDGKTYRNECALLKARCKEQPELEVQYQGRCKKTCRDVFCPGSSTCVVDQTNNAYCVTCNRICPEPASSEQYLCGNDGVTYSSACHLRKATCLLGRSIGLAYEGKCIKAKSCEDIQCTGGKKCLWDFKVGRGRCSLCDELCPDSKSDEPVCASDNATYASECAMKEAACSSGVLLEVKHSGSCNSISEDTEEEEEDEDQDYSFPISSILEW
Assay [6] concerns the target Fibroblast growth factor 2 (Homo sapiens) (UniProt P09038). Description: FGF2 binders on small-molecule microarrays, primary screen, biochemical, small-molecule microarray, 635/667 nm fluorescence (AID 1133). The conditions noted are these: small-molecule microarray binding, FGF2, fluorescence 635/667; higher = more signal.
Assay [7] is described as follows: mitochondrial membrane potential change in A549 cells, profiling panel, cell-based, JC-1 fluorescence, basal, 24 h, 100 nL (AID 1138).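 Note: A549 lung adenocarcinoma cells under basal conditions with no added stimulus; test concentration not given here.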 The conditions noted are these: higher = more signal.
In the next assay the test system is Lefty1. The experiment in a line: Lefty1 binders on small-molecule microarrays, primary screen, biochemical, small-molecule microarray, 635/667 nm fluorescence (AID 1139). The conditions noted are these: small-molecule microarray binding, fluorescence 635/667; higher = more signal.
Assay [8] concerns wheat germ agglutinin (Triticum aestivum), Alexa647-labelled. Description: wheat germ agglutinin binders on compound microarrays, profiling panel, artefact control for SMM control-protein annotation, biochemical, small-molecule microarray, 635/667 nm fluorescence (AID 1140).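 Note: score merges 667 nm feature emission with signal to noise over triplicate slides.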 The following applies: WGA-A647 binding, 635 nm fluorescence, higher = more signal.
For assay [9], the target named is Luciferin 4-monooxygenase (Photinus pyralis) (UniProt P08659). The experiment in a line: firefly luciferase enzyme inhibitors, primary screen, biochemical, luminescence, purified enzyme, 2006 set (AID 1141).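 Note: cell-free assay with purified firefly luciferase at 100 ng per well in PBS; test concentration not given here.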 The following applies: SteadyGlo luminescence, 30 min, higher = more signal, called active from +8 up or from −8 down.
Sequence of Luciferin 4-monooxygenase (Photinus pyralis) (P08659 whole entry, looked up): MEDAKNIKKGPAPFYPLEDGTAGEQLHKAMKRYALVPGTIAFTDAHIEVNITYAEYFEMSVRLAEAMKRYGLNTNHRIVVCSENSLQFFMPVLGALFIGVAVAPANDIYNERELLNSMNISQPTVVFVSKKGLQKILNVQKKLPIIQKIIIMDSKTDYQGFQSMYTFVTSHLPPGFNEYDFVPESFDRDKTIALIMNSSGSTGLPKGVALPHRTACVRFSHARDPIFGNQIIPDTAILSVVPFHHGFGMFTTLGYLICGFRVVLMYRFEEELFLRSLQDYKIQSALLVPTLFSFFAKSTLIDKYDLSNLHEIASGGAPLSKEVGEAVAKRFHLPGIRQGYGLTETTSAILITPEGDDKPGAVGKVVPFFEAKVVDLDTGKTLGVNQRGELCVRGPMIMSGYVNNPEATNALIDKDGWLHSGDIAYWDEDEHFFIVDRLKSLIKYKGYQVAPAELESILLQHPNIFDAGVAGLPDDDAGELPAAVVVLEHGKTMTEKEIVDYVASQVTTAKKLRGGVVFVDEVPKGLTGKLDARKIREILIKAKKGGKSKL
The subject of assay [10] is Wnt5a (protein binding on small-molecule microarray). The experiment in a line: Wnt5a binders on small-molecule microarray, primary screen, biophysical, 635/667 nm fluorescence (AID 1142).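 Note: fluorescence read at 667 nm with signal to noise per printed feature.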 The following applies: 635 nm fluorescence, higher = more signal.
Assay [11] can be described thus: cell viability in Huh7 cells, primary screen, cytotoxicity control for HCV replication inhibitor project, CellTiter-Glo luminescence, basal, 48 h (AID 1143).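 Note: Huh7 hepatoma cells carrying a hepatitis C replication reporter with no stimulus; test concentration not given here.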 The following applies: Huh7 HCV replicon, higher = more signal, called active from +8 up or from −8 down.
Assay [12] in a line: P. aeruginosa biofilm formation inhibitors, primary screen, PAO1 strain, BacTiter-Glo luminescence, LB-PBS (AID 1144). The following applies: 12 h, higher = more signal.
The nature of assay [13]: CREB reporter modulators without forskolin, primary screen, cell-based, PC12, CRE-LacZ reporter, unstimulated (AID 1145). The following applies: no forskolin, luminescence, 4.5 h, higher = more signal, called active from +8 up or from −8 down.
Assay [14] is described as follows: CREB reporter modulators under forskolin, primary screen, cell-based, PC12, CRE-LacZ reporter, forskolin-stimulated (AID 1146).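 Note: PC12 cells with 6xCRE LacZ reporter stimulated by forskolin 10 µM; beta-galactosidase reporter signal reflecting CREB driven transcription.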 The following applies: luminescence, 4.5 h, higher = more signal, called active from +8 up or from −8 down.
The target in assay [15] is Streptavidin (Streptomyces avidinii) (UniProt P22629). Description: streptavidin binders on small-molecule microarray, primary screen, artefact control for SMM compound annotation, biophysical, 635/667 nm fluorescence (AID 1147).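 Note: signal reflects streptavidin binding to arrayed compounds as a control protein.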 The following applies: streptavidin binding, higher = more signal.
Sequence of Streptavidin (Streptomyces avidinii) (P22629 whole entry, looked up): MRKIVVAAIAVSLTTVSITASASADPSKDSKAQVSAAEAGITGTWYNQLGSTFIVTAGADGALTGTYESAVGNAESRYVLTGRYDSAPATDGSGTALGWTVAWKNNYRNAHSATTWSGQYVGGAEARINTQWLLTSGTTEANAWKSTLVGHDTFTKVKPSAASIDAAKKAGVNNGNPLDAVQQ
Assay [16] is described as follows: small-molecule binders of probe aInhba, primary screen, biochemical, small-molecule microarray, 635/667 nm fluorescence (AID 1148).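 Note: score merges 667nm spot fluorescence with signal-to-noise for antibody binding to printed compounds.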 The conditions noted are these: higher = more signal.
Assay [17] addresses Torsin-1A (Homo sapiens) (UniProt O14656). Description: torsin A binders from cell lysate, primary screen, small-molecule microarray, wild-type, 635/667 nm (AID 1149). The conditions noted are these: COS7 hTOR1A-WT lysate, 635 nm fluorescence, higher = more signal.
For assay [18] the target is unchanged. The experiment in a line: small-molecule binders of mutant TOR1A in lysate, primary screen, cell lysate, small-molecule microarray, COS7 lysate, 635/667 nm fluorescence (AID 1150).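 Note: score pools 667 nm emission and signal to noise measuring lysate protein binding.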 The following applies: COS7 hTOR1A mutant lysate, 635 nm fluorescence, higher = more signal.
In assay [19] the test system is Sonic hedgehog protein (Shh). The experiment in a line: small-molecule binders of Shh protein, primary screen, biochemical, small-molecule microarray, 635/667 nm fluorescence (AID 1151).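 Note: Shh protein binding to compounds spotted on small-molecule microarray slides; score combines spot fluorescence intensity with signal-to-noise across triplicate slides.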 The conditions noted are these: small-molecule microarray binding, 635 nm fluorescence; higher = more signal.

The structures appear in SMILES notation. Calls of active or inactive are those of the source. Unless noted, the rule behind the calls is not given here.

Sequence of Torsin-1A (Homo sapiens) (O14656 whole entry, looked up): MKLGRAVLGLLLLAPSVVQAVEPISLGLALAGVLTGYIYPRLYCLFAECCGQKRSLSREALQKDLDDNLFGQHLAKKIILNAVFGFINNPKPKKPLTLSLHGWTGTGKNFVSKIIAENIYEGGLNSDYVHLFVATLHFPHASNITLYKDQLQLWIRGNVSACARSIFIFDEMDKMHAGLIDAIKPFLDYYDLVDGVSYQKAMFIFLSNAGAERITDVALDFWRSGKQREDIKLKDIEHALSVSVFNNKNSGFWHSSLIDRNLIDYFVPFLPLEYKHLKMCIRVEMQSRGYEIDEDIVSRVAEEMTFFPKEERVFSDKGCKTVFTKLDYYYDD
Sequence of Fibroblast growth factor 2 (Homo sapiens) (P09038 whole entry, looked up): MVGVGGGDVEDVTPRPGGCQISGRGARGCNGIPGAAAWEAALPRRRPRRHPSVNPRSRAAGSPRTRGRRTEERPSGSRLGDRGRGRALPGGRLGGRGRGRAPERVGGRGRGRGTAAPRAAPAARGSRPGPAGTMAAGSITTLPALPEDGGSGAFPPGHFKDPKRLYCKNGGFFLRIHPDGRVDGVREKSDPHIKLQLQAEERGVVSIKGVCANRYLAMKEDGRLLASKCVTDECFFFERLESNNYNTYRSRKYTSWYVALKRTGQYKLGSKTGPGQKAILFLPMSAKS

With `C[N+](C)(C)CCCCCCNC(=O)[C@H]1C[C@H]2C(=O)N[C@@H](Cc3ccccc3)C(=O)N2[C@H]1c1cccc(OCCO)c1`, the composite z-score in assay [1] was found to be 0.357; in assay [2] it was 0.69; in [3], 0.118; in [4], 0.22; in [5], 1.16; in [6] it was 1.83. The composite z-score in the assay on Lefty1 was 1.4; in assay [8] it was -0.046; in assay [10], 0.385; in [15], -0.563; in assay [16], 0.0176; in the assay with Torsin-1A (Homo sapiens) [17], 1.12. Also, the composite z-score stood at 1.24 with Torsin-1A (Homo sapiens) [18] and 2.08 in assay [19]. Also, the z-score in [7] was -0.585; in [9], 0.0538 (inactive); in [11], -0.236 (inactive); in assay [12] it was -0.278 (inactive); in assay [13] it was -0.252 (inactive); in assay [14] it was -0.54 (inactive).
On to `CC(CO)N1C(=O)[C@@H]2C3C(=O)OCCC/C=C\[C@H]3OC23C=CCN(CCN2CCOCC2)C(=O)[C@@H]13` (stereo not given in full), for which the composite z-score was 0.537 in [1]; -0.624 in assay [2]; -0.181 in [3]; -1.1 in [4]; 0.205 in assay [5]; 0.186 in assay [6]. In addition, the composite z-score is 0.376 with Lefty1; -0.169 in [8]; 0.0719 in assay [10]; -0.254 in assay [15]; -0.201 in [16]; -0.951 in the assay with Torsin-1A (Homo sapiens) [17]. Further, the composite z-score with Torsin-1A (Homo sapiens) [18] was -0.776; in assay [19] it was 1.21. Further, the z-score in [7] is 1.08; in [9] it was -0.523 (inactive); in assay [11] it was 0.795 (inactive); in assay [12] it was -1.1 (inactive); in assay [13] it was -0.476 (inactive); in assay [14], -0.183 (inactive).
For the molecule `COC(=O)[C@@]1(Cc2ccc(OC)cc2)[C@H]2c3cc(C(=O)N4CCCC4)n(CCSCCO)c3C[C@H]2CN1C(=O)c1ccccc1`, the composite z-score was 2.01 in [1]; 1.29 in assay [2]; 0.529 in assay [3]; 0.787 in assay [4]; -0.0598 in assay [5]; -0.254 in [6]. Also, the composite z-score was -0.731 with Lefty1; 1.39 in assay [8]; 0.631 in assay [10]; 0.532 in assay [15]; 0.257 in assay [16]; 0.396 with Torsin-1A (Homo sapiens) [17]. Further, the composite z-score in the assay with Torsin-1A (Homo sapiens) [18] is 1.45; in assay [19], -0.623. Moreover, the z-score was 0.572 in assay [7]; 0.644 (inactive) in assay [9]; -0.974 (inactive) in assay [11]; 0.58 (inactive) in [12]; 1.34 (inactive) in assay [13]; 1.82 (inactive) in [14].
In the case of `COc1ccccc1CN1C(=O)c2ccccc2[C@@]2(Cc3ccccc3N(CCCN(C)C)C2=O)[C@@H]1c1ccc(CO)cc1`, the composite z-score in [1] is 0.583; in [2], -0.984; in [3], -0.0228; in assay [4] it was 0.253; in [5], 1.2; in assay [6], 0.459. The composite z-score was 0.647 in the assay with Lefty1; -0.331 in assay [8]; -0.0961 in assay [10]; 0.224 in assay [15]; -0.19 in assay [16]; -0.0118 in the assay with Torsin-1A (Homo sapiens) [17]. Moreover, the composite z-score with Torsin-1A (Homo sapiens) [18] turned out to be 0.0265; in assay [19], 0.243. Further, the z-score was -0.202 in assay [7]; -0.278 (inactive) in [9]; -4.71 (inactive) in [11]; -0.516 (inactive) in assay [12]; -0.0243 (inactive) in assay [13]; -0.926 (inactive) in assay [14].
